# Assay results published in PubChem BioAssay AID624305 (National Center for Advancing Translational Sciences (NCATS), 2012).
# Records with an inconclusive call do not appear. Calls of active or inactive are those of the source. Calls follow the shape of the dose curve; as a rule, active = well fitted activation curve with a large enough effect; inconclusive = small, poorly fitted or top-dose-only effect; inactive = no such curve, though single readings can be large or run the other way.
# Experiment: qHTS assay for re-activators of p53 using a Luc reporter: Hit Validation; also: nearly all actives have a fitted effect of over 75% in size; as to activation: 0% is about no effect
# Conditions: p53-responsive luciferase reporter cells, luminescence, H1299 line expressing heat-sensitive Ala138Val p53; series mostly up to 46.1 µM
# Source text: The p53 tumor suppressor plays a key role in suppression of tumorigenesis and in human carcinogenesis. It is frequently found inactivated in human cancers, mainly by point mutation. These point mutations are found in a wide variety of human cancers and a majority of them affect the DNA binding domain of the protein. The point mutations either alter native p53 conformation or abolish DNA contact. Additionally, cancer cells with p53 mutations are more resistant to chemo-radiation therapies.
# In order to find activators to reactivate this important protein, a cell-based screen for p53-dependent luciferase-reporter expression was developed. A p53-null H1299 lung cancer cell line was stably co-transfected with a temperature sensitive p53 mutant, p53-A138V, and a p53-responsive BP100-luciferase reporter. This cell model has previously been characterized in a gene chip profiling experiment for p53 activation. By lowering the culture temperature from 37 deg C (mutant p53 conformation) to 32 deg C (w.t. p53 conformation), a 30-60 fold increase in activation of luciferase activity is observed. At assay temperate, 37 deg C, basal reporter expression is very low and after the addition of detection reagent, a luminescent read-out is carried out. This is the hit validation assay, confirming the hits identified from the primary screen.
# NIH Chemical Genomics Center [NCGC]
# NIH Molecular Libraries Probe Production Centers Network [MLPCN]
# Assay Provider (PI): Yi Sung, University of Michigan at Ann Arbor
# 5ul of 1000 cells per well are dispensed in all wells except column 4, into white solid-bottom TC-treated Kalypsys plates. The cells are kept in Opti-MEM and supplemented with 10% FBS and dispensed using a Multidrop (Thermo). Then using the Kalypsys pin-tool, 23nl of compounds are pinned. The compounds are starting concentration at 10mM, with 1:5 dilution, 4 points, and the control compound nocodazole is pinned in column 1 at 25mM, 1:3 dilution, in duplicate, 25mM nocodazole is pinned in column 2. Please note, all concentrations are working concentrations. 5ul of 1pM purified luciferase enzyme is dispensed using the Kalypsys dispenser in column 4. Plates are incubated for 24 hrs at 37 deg C, 5% CO2, and 95% humidity. Then 4ul of the detection reagent Amplite (ABD Bioquest) is added using the Kalypsys dispenser. Plates are incubated for 10 min at ambient room temperature and are then read on the ViewLux (Perkin Elmer) using a clear filter for a luminescent read-out.
# Potency is read from the fitted curve at half-maximal effect.
SMILES,Potency,activation
CN(C)c1ccc(C(=O)Nc2nc3c(s2)CCCC3)cc1,82 nM (active),–
CC(C)c1ccc(OCC(=O)NC(C)c2ccccc2)cc1 (stereo not given),inactive,–
O=C1CC(c2ccc3c(c2)OCCO3)Oc2ccc([N+](=O)[O-])cc21 (stereo not given),2590 nM (active),–
O=C(NCC(=O)N1CCN(c2ncccn2)CC1)c1ccc(F)cc1,inactive,–
COc1ccc(C2=NN(C(C#N)c3ccc(OC)cc3)C(c3ccccc3)C2)cc1 (stereo not given),14600 nM (active),–
Cc1ccc(NC(=O)c2ccc(OC(=O)COc3ccc(Cl)c(C)c3)cc2)cc1,9200 nM (active),–
O=C(/C=C/c1ccco1)Nc1ccc2nn(-c3ccccc3)nc2c1,inactive,–
COc1ccc(N2CCN(C(=O)COC(=O)c3ccc(OC(F)F)cc3)CC2)cc1,inactive,–
CC(C)(C)c1cc(-n2ccnc2)n2ncc(-c3ccc(Cl)cc3)c2n1,inactive,–
COc1ccc(/C(C)=N/Nc2nccnc2Cl)cc1,16400 nM (active),–
O=C(/C=C/c1ccccc1)NC1CCSC1=O (stereo not given),–,23.4% [at 9.22 µM] (inactive)
COc1ccc(-c2cc(=O)c3ccccc3s2)cc1,4110 nM (active),–
CSC1=NCCN1C(=O)c1ccc(Br)o1,inactive,–
CCOC(=O)c1cc(-c2ccccc2)sc1NC(=O)CC,inactive,–
CCC(=O)Nc1ccc2oc(-c3cccc(C)c3)nc2c1,73.1 nM (active),–
Cc1ccc(C)n1-c1sc2c(c1C(=O)O)CCCC2,inactive,–
Cc1cc(C)c2nc(NNC(=O)c3ccc(S(=O)(=O)N4CCCC(C)C4)cc3)sc2c1 (stereo not given),inactive,–
COc1ccccc1NC(CC(=O)c1ccccc1)C(=O)OCC(=O)c1ccc(C)c(C)c1 (stereo not given),291 nM (active),–
COc1ccc(-c2nsc3c(N4CCCC4)ncnc23)cc1,92 nM (active),–
COc1ccc2nc(SCc3ccccc3)nc(C)c2c1,1460 nM (active),–

SMILES,Potency,activation
CC(=O)Oc1ccc(Cl)cc1/C=C/c1ccc2ccccc2n1,4610 nM (active),–
Clc1cccc(Cl)c1CSc1nnc2ccccn12,inactive,–
O=C(/C=C/Nc1ccccc1C(=O)O)c1cccs1,inactive,–
Cc1cccc(C(=O)OCC(=O)N2CCCCCC2)c1O,5170 nM (active),–
CCN1CCN(CC(=O)Nc2nc3ccc(C)cc3s2)CC1,inactive,–
COc1ccc(C(=O)N=c2nc3ccccn3s2)cc1,92 nM (active),–
O=C(Nc1ccc2c(c1)CCC2)c1ccccc1F,366 nM (active),–
C/C(Cn1nnc([N+](=O)[O-])n1)=N\NC(=O)c1ccc(C)cc1,inactive,–
COc1ccc(-c2nc(-c3ccc(NC(=O)c4ccncc4)cc3)no2)cc1OC,inactive,–
Clc1ccc(Nc2nc(-c3cccs3)cs2)nc1,4110 nM (active),–
COC(=O)c1nn(-c2ccc(-c3ccccc3)cc2)cc1O,92 nM (active),–
Cc1ccc2oc(-c3ccc(C)c(NC(=S)NC(=O)c4cccs4)c3)nc2c1,4610 nM (active),–
C/C(=N/NC(=S)Nc1ccccc1)c1ccc2c(c1)OCO2,inactive,–
Fc1cccc(NCc2cn3ccccc3n2)c1,3260 nM (active),–
O=C(NOCc1ccccc1)c1ccccc1,9200 nM (active),–
CCOc1ccc(/C=N/NC(=O)CN2CCSCC2)cc1,inactive,–
O=C(/C=C/c1cccs1)Nc1ccc(Br)cn1,1840 nM (active),–
Cc1cccc(NC(=S)NC(=O)C2CC2)c1,inactive,–
O=C(COc1ccccc1Cl)Nc1ccc(Cl)cn1,20600 nM (active),–
Cc1ccn2c(c1)nc(=S)n2C(=O)c1ccccc1,731 nM (active),–
